The whole screen tested about 5,500 compounds, of which about 2,000 (36%) were called active. Inconclusive results (about 18%) are left out. No stated cut-off is given here; in the data, active means normalized growth mostly below about 0.91 (no sharp cut-off); inconclusive means no clear call, values can overlap the other calls; inactive means mostly above about 0.92. The list shows a part of the results.
Experiment: chemical genetic growth profiling, strain panel (AID 1159580);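 further: tested at 20 µM; growth read once vehicle control cultures reached saturation at 30 °C; 1 = growth at the plate median or of vehicle wells; lower values mean less growth of the strain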
Settings: S. cerevisiae deletion strains, growth OD
[1] = locus YAL013W, strain DEP1, hits give low values
[2] = locus YAL040C, strain CLN3, hits give low values
[3] = locus YCL061C, strain MRC1 (second series), hits give low values
[4] = locus YDR363W, strain ESC2, hits give low values
[5] = locus YER002W, strain NOP16, hits give low values
[6] = locus YGR078C, strain PAC10, hits give low values
[7] = locus YGR229C, strain SMI1, hits give low values
[8] = locus YNL128W, strain TEP1, hits give low values
[9] = locus YNL153C, strain GIM3, hits give low values
[10] = locus YNL175C, strain NOP13, hits give low values
[11] = locus YNL197C, strain WHI3, hits give low values
[12] = locus YNL224C, strain SQS1, hits give low values
[13] = locus YNL322C, strain KRE1, hits give low values
[14] = locus YOR083W, strain WHI5 (second series), hits give low values
[15] = locus YPL055C, strain LGE1, hits give low values
[16] = locus YPL241C, strain CIN2, hits give low values

Measured: normalized growth

O=c1[nH]c2cc([N+](=O)[O-])c([N+](=O)[O-])cc2[nH]c1=O
inactive: [1] 0.998 | [2] 1.03 | [3] 1 | [4] 0.986 | [5] 0.996 | [6] 1 | [7] 0.977 | locus YJR075W, strain HOC1, hits give low values 0.987 | locus YMR263W, strain SAP30, hits give low values 1 | [8] 1.01 | [9] 1.01 | [10] 1.01 | [11] 0.989 | [12] 0.989 | [13] 0.986 | [14] 0.969 | [15] 0.988 | [16] 1

O=C1CN2Cc3c(ccc(Cl)c3Cl)N=C2N1
inactive: locus YAL021C, strain ccr4, hits give low values 0.988 | locus YAL026C, strain drs2, hits give low values 0.976 | locus YAL030W, strain snc1, hits give low values 0.987 | locus YBL061C, strain skt5, hits give low values 1 | locus YBR009C, strain hhf1, hits give low values 0.966 | locus YBR023C, strain chs3, hits give low values 0.983 | locus YBR171W, strain sec66, hits give low values 0.967 | locus YBR231C, strain swc5, hits give low values 0.982 | locus YBR279W, strain paf1, hits give low values 0.978 | locus YCL011C, strain gbp2, hits give low values 0.975 | locus YCL016C, strain dcc1, hits give low values 0.978 | locus YCL061C, strain MRC1, hits give low values 0.984 | locus YCL069W, strain vba3, hits give low values 0.986 | locus YCR088W, strain abp1, hits give low values 1.03 | locus YDL005C, strain med2, hits give low values 0.96 | locus YDL040C, strain nat1, hits give low values 0.986 | locus YDR001C, strain nth1, hits give low values 1.05 | locus YDR069C, strain doa4, hits give low values 0.972 | locus YDR137W, strain rgp1, hits give low values 0.962 | locus YDR159W, strain sac3, hits give low values 0.965 | locus YDR195W, strain ref2 0.961 | locus YDR297W, strain sur2, hits give low values 0.97 | locus YDR334W, strain swr1, hits give low values 0.99 | locus YDR335W, strain msn5, hits give low values 1.01 | locus YDR392W, strain spt3, hits give low values 0.952 | locus YEL003W, strain gim4, hits give low values 0.98 | locus YEL061C, strain CIN8 (second series), hits give low values 1.04 | locus YER015W, strain faa2, hits give low values 1.03 | locus YER016W, strain bim1, hits give low values 0.979 | locus YER155C, strain BEM2 (second series), hits give low values 1.02 | locus YFR010W, strain ubp6, hits give low values 1.02 | locus YGL167C, strain pmr1, hits give low values 0.968 | locus YGL173C, strain kem1, hits give low values 0.972 | locus YGL227W, strain vid30, hits give low values 0.969 | locus YGL240W, strain doc1, hits give low values 0.97 | locus YGL253W, strain hxk2, hits give low values 0.987 | locus YHR013C, strain ard1, hits give low values 0.956 | locus YHR027C, strain rpn1, hits give low values 0.996 | locus YHR030C, strain SLT2, hits give low values 0.984 | locus YHR079C, strain IRE1, hits give low values 0.996 | locus YHR142W, strain chs7, hits give low values 1.04 | locus YJL092W, strain hpr5, hits give low values 0.983 | locus YJL095W, strain BCK1 (second series), hits give low values 0.982 | locus YJL095W, strain BCK1, hits give low values 0.973 | locus YJL115W, strain asf1, hits give low values 1.08 | locus YJL129C, strain trk1, hits give low values 0.978 | locus YJL154C, strain vps35, hits give low values 0.976 | locus YJL164C, strain tpk1, hits give low values 0.999 | locus YJL166W, strain qcr8, hits give low values 0.993 | locus YJL187C, strain SWE1, hits give low values 0.977 | locus YJR066W, strain TOR1, hits give low values 0.929 | locus YKL160W, strain elf1, hits give low values 0.996 | locus YKR026C, strain gcn3, hits give low values 0.97 | locus YKR091W, strain srl3, hits give low values 0.987 | locus YLL001W, strain dnm1, hits give low values 0.956 | locus YLL026W, hits give low values 0.975 | locus YLL041C, strain sdh2, hits give low values 0.975 | locus YLR027C, strain aat2, hits give low values 0.991 | locus YLR113W, strain HOG1, hits give low values 1.01 | locus YLR221C, strain rsa3, hits give low values 1 | locus YLR258W, strain gsy2, hits give low values 0.979 | locus YLR262C, strain YPT6 (second series), hits give low values 0.985 | locus YLR320W, strain mms22, hits give low values 1.01 | locus YLR357W, strain rsc2, hits give low values 0.925 | locus YLR370C, strain arc18, hits give low values 0.97 | locus YLR384C, strain iki3, hits give low values 1.02 | locus YML120C, strain ndi1, hits give low values 0.996 | locus YMR058W, strain fet3, hits give low values 0.978 | locus YMR125W, strain sto1, hits give low values 0.92 | locus YMR129W, hits give low values 0.964 | locus YMR205C, strain PFK2, hits give low values 0.949 | locus YMR231W, strain pep5, hits give low values 0.968 | locus YNL071W, strain lat1, hits give low values 0.985 | locus YNL183C, strain NPR1, hits give low values 0.941 | locus YNL209W, strain ssb2, hits give low values 0.987 | locus YNL248C, strain rpa49, hits give low values 0.997 | locus YNL322C, strain KRE1 (second series), hits give low values 0.985 | locus YNR049C, strain mso1, hits give low values 1.02 | locus YOR001W, strain rrp6, hits give low values 0.996 | locus YOR070C, strain gyp1, hits give low values 1.03 | locus YOR080W, strain dia2, hits give low values 0.963 | locus YOR083W, strain WHI5, hits give low values 0.999 | locus YOR106W, strain vam3, hits give low values 0.991 | locus YOR231W, strain MKK1, hits give low values 0.989 | locus YOR265W, strain rbl2, hits give low values 0.988 | locus YOR270C, strain vph1, hits give low values 0.957 | locus YOR290C, strain snf2, hits give low values 0.957 | locus YPL051W, strain arl3, hits give low values 1 | locus YPL078C, strain atp4, hits give low values 0.995 | locus YPL106C, strain sse1, hits give low values 0.958 | locus YPL240C, strain hsp82, hits give low values 0.97 | locus YPL256C, strain CLN2, hits give low values 1.01
active: locus YEL037C, strain rad23, hits give low values 1.09 [resistant] | locus YER111C, strain swi4, hits give low values 1.1 [resistant] | locus YLR342W, strain FKS1, hits give low values 1.11 [resistant]

C[C@@H]1C(=O)NC2=Nc3cccc(Cl)c3CN21
inactive: [1] 0.983 | [2] 1 | [3] 1 | locus YDR150W, strain NUM1, hits give low values 1.01 | [4] 1 | [5] 1 | [6] 1 | [7] 1 | locus YMR307W, strain GAS1, hits give low values 1 | [8] 1.01 | [9] 0.982 | [10] 0.992 | [11] 1 | [12] 1 | [13] 0.997 | [14] 1.01 | [15] 1.02 | [16] 1

Source: PubChem BioAssay AID1159580 (chemical genetic matrix, 2015)
